{"source": "the supplement of paper PMC7156485", "note": "± gives the standard deviation of the averaged measurements.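 Also: TDF denotes transformed human dermal fibroblasts of mesenchymal origin.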", "data": [{"test_system": "TDF", "assay": "cell number relative to DMSO (% of DMSO); higher = more cells (less growth inhibition / toxicity)", "conditions": "concentration: 10 µM; 24 h", "procedure,_shortened": "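Cells were seeded at 800 per well in 384-well plates with RPMI containing 10% FBS; both HCC1569 and TDF lines were used. Compounds were added at 10 µM for 24 h at 37 °C, in triplicate, before fixation in 3.7% formaldehyde and staining with a rabbit anti-H1.0 antibody, an AlexaFluor 647 secondary and DAPI. H1.0 nuclear intensity or cell number is reported as percent of the plate control using the median of replicates, and HCC1569 values were smoothed for positional effects.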", "values": [{"smiles": "COc1ccc(C(=O)/C(Cc2cc(OC)c(OC)c(OC)c2)=C(\\C(=O)[O-])c2ccc3c(c2)OCO3)cc1.[Na+]", "cell number": 98.7}, {"smiles": "N#CC(=Cc1ccc(O)c(O)c1)C(=O)NCCc1ccccc1", "note": "[Tyrphostin AG 698]", "cell number": 91}, {"smiles": "CC(C)COCC(CN(Cc1ccccc1)c1ccccc1)N1CCCC1.Cl", "note": "(stereo not given) [Bepridil.HCl]", "cell number": 103}, {"smiles": "C=C1C(=CC=C2CCCC3(C)C2CCC3C(C)C=CC(O)C2CC2)CC(O)CC1O", "note": "(stereo not given) [Calcipotriene]", "cell number": 109}, {"smiles": "CCN1C(=O)C=CC1=O", "note": "[N-Ethylmaleimide]", "cell number": "97.2 ± 4.9"}, {"smiles": "O=C(O)c1cc2cc(F)ccc2[nH]1", "note": "[5-Fluoroindole-2-carboxylic acid]", "cell number": 89}, {"smiles": "C#Cc1cccc(Nc2ncnc3cc(OCCOC)c(OCCOC)cc23)c1", "note": "[Erlotinib]", "cell number": "94.5 ± 3.9"}, {"smiles": "CCCCCCCCCCCCCCCC(=O)O", "note": "[Hexadecanoic acid]", "cell number": 92.6}, {"smiles": "CCC(=O)OC1(C(=O)SCF)C(C)CC2C3CC(F)C4=CC(=O)C=CC4(C)C3(F)C(O)CC21C", "note": "(stereo not given)", "cell number": 105}, {"smiles": "CCCCCCCCCCCCCCCCCCCC(=O)O", "note": "[Eicosanoic acid]", "cell number": 102}, {"smiles": "CCCOc1cc2c(cc1\\C(C)=C/C=C/C(C)=C/C(=O)O)C(C)(C)CCC2(C)C", "cell number": 107}, {"smiles": "CC(NC(=O)C(C#N)=Cc1ccc(O)c(O)c1)c1ccccc1", "note": "(stereo not given) [Tyrphostin AG 527]", "cell number": 89.2}, {"smiles": "Cl.NCC1OC(C23CC4CC(CC(C4)C2)C3)Cc2c1ccc(O)c2O", "note": "(stereo not given)", "cell number": 68.9}, {"smiles": "CN(C)CCC=C1c2ccccc2COc2ccc(CC(=O)O)cc21", "note": "[Olopatadine]", "cell number": 106}, {"smiles": "CCCCCC#CCC#CCC#CCC#CCCCC(=O)O", "note": "[5,8,11,14-Eicosatetraynoic acid]", "cell number": 86.7}, {"smiles": "NC(C(=O)NC1C(=O)N2C(C(=O)O)=C(Cl)CSC12)c1ccccc1", "note": "(stereo not given) [Cefaclor]", "cell number": 99.5}, {"smiles": "Cn1sc(=O)n(Cc2ccccc2)c1=O", "note": "[GSK-3b Inhibitor I]", "cell number": 102}, {"smiles": "CCCCCCCCC=CCC=CCC=CCCCC(=O)O", "note": "[5(Z), 8(Z), 11(Z)-Eicosatrienoic Acid]", "cell number": "105 ± 7.9"}, {"smiles": "Fc1ccc(-c2c3cccc(C(F)(F)F)c3nn2Cc2ccc(F)cc2Cl)cc1", "cell number": 95.3}, {"smiles": "CCCCCCCCCCCCCCCC(O)C(N)CO", "note": "(racemic) [DL-erythro-Dihydrosphingosine]", "cell number": 87.8}, {"smiles": "CC12CCC3c4ccc(O)cc4CCC3C1CCC2O", "note": "(stereo not drawn) [beta-Estradiol]", "cell number": 89.3}, {"smiles": "CC(C)(ON=C(C(=O)NC1C(=O)N2C(C(=O)[O-])=C(C[n+]3ccccc3)CSC12)c1csc(N)n1)C(=O)O", "note": "(stereo not given) [Ceftazidime]", "cell number": 103}, {"smiles": "CCN(CC)C(=O)c1ccc(Nc2nc(OCC3CCCCC3)c3[nH]cnc3n2)cc1", "note": "[Cdk2 Inhibitor IV,                 NU6140]", "cell number": 51.1}, {"smiles": "NS(=O)(=O)c1cc2c(cc1Cl)NC=NS2(=O)=O", "note": "[Chlorothiazide]", "cell number": 105}, {"smiles": "NC(N)=NCCC[C@H](N)C(=O)O", "note": "[L-Arginine]", "cell number": 107}, {"smiles": "CCC(=O)OC1(C(=O)CCl)C(C)CC2C3CCC4=CC(=O)C=CC4(C)C3(F)C(O)CC21C", "note": "(stereo not given) [Clobetasol Propionate]", "cell number": 114}, {"smiles": "Cl.Nc1c2c(nc3ccccc13)CCCC2", "note": "[9-Amino-1,2,3,4-tetrahydroacridine hydrochloride]", "cell number": 103}, {"smiles": "CN1c2ccccc2C(=O)N2CCc3c([nH]c4ccccc34)C21", "note": "(stereo not given) [Evodiamine]", "cell number": 9.57}, {"smiles": "Cl.Clc1cccc(Cl)c1NC1=NCCN1", "note": "[Clonidine hydrochloride]", "cell number": 103}, {"smiles": "CCCCCCCCCCCC(=O)O", "note": "[Dodecanoic acid]", "cell number": 102}, {"smiles": "O=C1CC(c2ccc(O)cc2)Oc2cc(OC3OC(CO)C(O)C(O)C3O)cc(O)c21", "note": "(stereo not given) [Narigenin-7-O-glucoside]", "cell number": 103}, {"smiles": "CCCC1OC2CC3C4CCC5=CC(=O)C=CC5(C)C4C(O)CC3(C)C2(C(=O)CO)O1", "note": "(stereo not given) [Budesonide]", "cell number": 94.1}, {"smiles": "CC(c1cc2ccccc2s1)N(O)C(N)=O", "note": "(stereo not given) [Zileuton]", "cell number": 98.4}, {"smiles": "CC1CNc2c(cccc2S(=O)(=O)N[C@@H](CCCN=C(N)N)C(=O)N2CC[C@@H](C)C[C@@H]2C(=O)O)C1.O", "note": "(stereo not given in full)", "cell number": 104}, {"smiles": "O=C1Nc2cc(Br)ccc2C1=C1N=c2ccccc2=C1NO", "note": "[GSK-3 Inhibitor IX]", "cell number": 70.1}, {"smiles": "O=[N+]([O-])c1ccc([O-])c(OS(=O)(=O)[O-])c1.[K+].[K+]", "note": "[dipotassium 5-nitro-2-oxidophenyl sulfate]", "cell number": 108}, {"smiles": "CC(C)Cn1c(=O)n(C)c(=O)c2[nH]cnc21", "note": "[3-Isobutyl-1-methylxanthine]", "cell number": 118}, {"smiles": "Cc1ccc(Cl)c(Nc2ccccc2C(=O)[O-])c1Cl.[Na+]", "note": "[Meclofenamic acid sodium]", "cell number": 106}, {"smiles": "Cl.Clc1ccc2nsnc2c1NC1=NCCN1", "note": "[Tizanidine.HCl]", "cell number": 116}, {"smiles": "COc1cc(C)c(C=CC(C)=CC=CC(C)=CC(=O)O)c(C)c1C", "note": "[Acitretin]", "cell number": 108}]}]}
